Screening data: PubChem BioAssay, Buhrlage Lab, Dana-Farber Cancer Institute and Novartis Institutes for BioMedical Research (Cambridge, Mass)
USP30 inh = blocks human USP30 ubiquitin-rhodamine cleavage. Q70CQ3. purified USP30, Ub-rhodamine cleavage fluorescence. inhibition, % at 25 µM. hit rate 5.3% among 47,000. AID 1645860
Target sequence (Q70CQ3 whole entry, looked up): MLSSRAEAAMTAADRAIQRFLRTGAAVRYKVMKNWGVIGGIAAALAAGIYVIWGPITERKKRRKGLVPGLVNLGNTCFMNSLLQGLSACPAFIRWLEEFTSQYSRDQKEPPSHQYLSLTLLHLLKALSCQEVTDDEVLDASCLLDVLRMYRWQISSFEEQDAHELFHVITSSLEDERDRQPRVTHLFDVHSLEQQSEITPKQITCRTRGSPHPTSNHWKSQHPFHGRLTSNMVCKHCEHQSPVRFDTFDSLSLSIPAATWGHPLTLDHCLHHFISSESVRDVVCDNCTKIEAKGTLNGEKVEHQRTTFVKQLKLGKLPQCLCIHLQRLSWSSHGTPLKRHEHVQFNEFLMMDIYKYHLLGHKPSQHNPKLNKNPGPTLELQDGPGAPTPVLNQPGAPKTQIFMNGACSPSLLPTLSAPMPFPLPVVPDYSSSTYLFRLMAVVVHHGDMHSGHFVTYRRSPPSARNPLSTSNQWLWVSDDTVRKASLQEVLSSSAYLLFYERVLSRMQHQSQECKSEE
USP8 block = inhibitors of human USP8 deubiquitinase | inhibition, % at 20 µM | purified USP8, Ub-rhodamine cleavage fluorescence, 30 min | AID 1645853 | P40818 | hit rate 4.2% among 47,000
USP28 inh = inhibitors of human USP28 deubiquitinase. AID 1645857. Q96RU2. purified USP28, Ub-rhodamine cleavage fluorescence, 30 min. hit rate 3% among 47,000. inhibition, % at 25 µM
USP17 inh = blocks human USP17 ubiquitin-rhodamine cleavage; AID 1645855; A8MUK1; purified USP17, Ub-rhodamine cleavage fluorescence, 3 h; hit rate 6.5% among 47,000; inhibition, % at 50 µM
Starred values were filed as active, the others as inactive; · = not tested or not shown. In the library only some 13% were active in any assay of this set; here they are far more common. Rule as the data show it: active = inhibition above about 30%; inactive = the rest.

SMILES	USP30 inh	USP8 block	USP28 inh	USP17 inh
COc1cc2c(cc1OC)CN(C(=O)C(NC(=O)c1ccccc1)C(C)C)CC2 (stereo unspecified)	4	53*	3	20
COc1ccc2c(c1)CCc1c-2n[nH]c1C(=O)Nc1ccc(F)cc1C	30*	16	6	15
Cc1ccc(S(=O)(=O)N2C(=O)CCC2C(=O)Nc2ccc(C#N)cc2)cc1 (stereo unspecified)	25	28	11	13
NC(=O)c1cccc(NC(=O)c2cccc(Oc3ccccc3)c2)c1	-4	10	15	6
Cc1c(C(=O)O)oc2c1/C(=N\O)CCC2	-3	-2	-3	-14
Cc1ccc(-c2n[nH]n3c2nc(=O)c2ccc(C(=O)NCc4ccco4)cc23)cc1	-134	2	-4	9
Cc1nc(N2CCOCC2)ncc1-c1cc(=O)[nH]c(NCCc2ccccc2)n1	34*	-8	2	17
COc1cnc(CSc2ccccc2)cc1OCC(=O)Nc1ccc(F)cc1	43*	8	9	29
Cc1cc(C)c2[nH]c3c(c(=O)c2c1)CN(CC(=O)NCc1ccccc1)CC3	-27	-11	-28	-22
Cn1cc(C(=O)NCCC2=CCCCC2)c(S(=O)(=O)N2CCCCC2)n1	-26	-240	-20	-63
Cc1ccccc1NC(=O)Cn1cncc(-c2nc(-c3ccccc3)cs2)c1=O	-154	-10	-11	60*
CNc1nccc(N2CCC(CC(=O)NC3CCC(C)CC3)CC2)n1 (stereo unspecified)	14	12	20	11
O=C(Nc1ccc(F)c(Cl)c1)c1ccc(N2CCCC2)nn1	-9	-9	-9	-17
COc1cccc(CNC(=O)c2cnc3sc4c(n3c2=O)CCC4)c1	-55	-11	-1	-9
O=[N+]([O-])c1ccc(-c2cnc3n2CCC3)cc1	12	2	-6	-16
CCCc1ccc(C(C)NC(=O)c2cnn3c(C(F)F)cc(-c4ccc(OC)cc4)nc23)cc1 (stereo unspecified)	15	22	18	34*
Cc1sc(NC(=O)C2(c3ccc(Cl)cc3)CCC2)nc1-c1ccc2c(c1)CCN2C(=O)C1CCCCC1	31*	6	16	15
COc1ccc(C(C(=O)NC2CCCC2)N(Cc2ccccc2Cl)C(=O)c2ccco2)cc1 (stereo unspecified)	35*	8	6	11
Cc1ccc(S(=O)(=O)CC(=O)Nc2ccc(-c3nc4ccccc4s3)c(O)c2)cc1	-58	80*	0	-23
Cc1occc1-c1nnc(SCC(=O)Nc2ccc(F)cc2)o1	28	-16	18	17
Cc1cc(N2CCCCCC2)n2nc(CN3CCN(C)CC3)nc2n1	-115	-9	-28	-38
COc1cc(N)c(Cl)cc1C(=O)OCC(=O)NCc1ccc2c(c1)OCO2	-23	-6	0	4
O=C(Nc1cccc(Oc2ccccc2)c1)c1c(F)cccc1F	-23	-8	36*	-4
O=C(CCc1nnc2c(=O)n(-c3cccc(F)c3)ccn12)NC1CCCCCC1	6	-1	11	3
COc1cccc(OC)c1C(=O)Nc1cccc(-c2ccc(N3CCCC3)nn2)c1	5	5	10	36*
SMILES	USP30 inh	USP8 block	USP28 inh	USP17 inh
CC(=O)N1CCc2cc(CNS(=O)(=O)c3ccccc3)ccc21	17	-2	9	3
Cc1ccc2[nH]cc(S(=O)(=O)c3cc(Cl)cc(Cl)c3)c(=O)c2c1	-33	13	-3	48*
Cc1n[nH]c(C)c1S(=O)(=O)N1CCCC(O)(CN(C)C)CC1 (stereo unspecified)	3	17	0	3
Cc1ccc(CNC(=O)Cn2c(=O)n(-c3ccccc3)c3ncccc32)cc1	-7	33*	4	51*
COc1ccc(C(=O)c2c[nH]c(C(N)=O)c2)cc1	20	-1	3	3
COC(=O)c1ccccc1NC(=O)CNc1cc(Cl)ccc1N1CCOCC1	-20	0	-14	-11
COc1ccc(-n2ccc(=O)c(-c3nc(-c4ccc(F)cc4)no3)n2)cc1	35*	85*	2	31*
Cc1ccc(O)c(NC(=O)c2cc(C(C)C)on2)c1	19	4	2	14
O=C(Nc1ccc(-c2ccno2)cc1)C1CCN(S(=O)(=O)c2cccnc2)CC1	-31	-18	-10	-16
OCCCn1c(-c2ccccc2)cn2c(-c3ccccc3)c(-c3ccccc3)nc12	-1	30	5	26
CNc1cccc(C2CN(C(=O)c3n[nH]c4c3CCC4)CCO2)n1 (stereo unspecified)	-7	0	-6	-5
O=C(C[n+]1cc(-c2ccc(F)cc2)n2c1CCC2)c1cccs1	8	-31	1	0
Cc1cnc(NC(=O)c2cc3cc(Cl)ccc3o2)s1	22	46*	3	7
O=C(NC(C(=O)OCc1ccccc1)c1ccccc1)c1ccccc1 (stereo unspecified)	32*	4	9	26
COc1ccccc1CN1CCC([C@@H]2C[C@H](C(F)(F)F)n3ncnc3N2)CC1	31*	15	8	11
Cc1cc(C)nc(SCc2cc(=O)c(OC(=O)c3ccc(F)c(F)c3)co2)n1	28	34*	23	9
CC(C)c1cc(C(=O)N2C[C@@H]3OCC(=O)N(CCc4ccccc4)[C@H]3C2)n(C)n1	2	-5	-2	-3
Oc1cc(OCCN2CCCCC2)ccc1-c1[nH]ncc1-c1ccccc1	-5	66*	3	15
CO[C@H]1/C=C/C=C\C=C\C[C@@H](OC(=O)[C@H](C)NC(=O)C2CCCCC2)[C@H](C)[C@@H](O)/C(C)=C\CCC2=CC(=O)C=C(NC(=O)C1)C2=O	-14	-10	4	46*
CCCCNC(=O)c1cc2cn(C3CC3)cc2s1	-128	78*	-21	41*
Cc1ccc(NC(=O)CSc2nc3c(cc2C#N)C(=O)CCC3)cc1	0	14	0	55*
CCOC(=O)c1noc2ncnc(NCc3cccc(OC)c3)c12	-2	70*	1	·
O=C(CCC(=O)N(CC(=O)NC1CCCC1)Cc1ccccc1)Nc1ccccn1	27	-1	11	-12
O=C1CCSc2ccccc2N1Cc1ccc([N+](=O)[O-])cc1	33*	-106	29	1
Cc1ccccc1NC(=O)c1cnc(N2CCN(C)CC2)nc1C	8	-1	5	-29
Cn1c(/C(C#N)=C/c2cn(-c3ccccc3)nc2-c2cccnc2)nc2ccccc21	-147	-23	-30	-7
COc1cccc(Cn2cc(-c3ccccc3)cc(C#N)c2=O)c1	-51	-2	5	-4
O=C(O)c1ccc(NCc2nc3ccccc3n2CCOc2ccccc2)cc1	24	17	13	·
